In PubChem BioAssay:
Unmarked numbers belong to inactive results. Active and inactive are the calls of the source.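 How the source made its calls, unless noted: active means mean inhibition above 46.68%, the untreated control wells mean plus 3 SD; inactive means the rest.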

Tests used:
[1] = molecular target: Nuclear receptor coactivator 1 (Homo sapiens) (UniProt Q15788); test: SRC1 coactivator transcriptional activity inhibitors, confirmation, cell-based, luminescence, quadruplicate (AID 588820); details: HEK293 GAL4-SRC1 luciferase reporter, at 3.6 µM, stronger effect = higher value;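 further: 0% = DMSO wells and 100% = gossypol 36 µM treated wells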
[2] = VP16 transactivation inhibitors, counter-screen for SRC1 inhibitor project, cell-based, luminescence, high throughput (AID 588824; in the data active means inhibition above about 25%); details: cell-based VP16 transactivation luciferase luminescence; at 3.6 µM; stronger effect = higher value

Chain of Nuclear receptor coactivator 1 (Homo sapiens) (Q15788 whole entry, looked up, the tested form may be a part): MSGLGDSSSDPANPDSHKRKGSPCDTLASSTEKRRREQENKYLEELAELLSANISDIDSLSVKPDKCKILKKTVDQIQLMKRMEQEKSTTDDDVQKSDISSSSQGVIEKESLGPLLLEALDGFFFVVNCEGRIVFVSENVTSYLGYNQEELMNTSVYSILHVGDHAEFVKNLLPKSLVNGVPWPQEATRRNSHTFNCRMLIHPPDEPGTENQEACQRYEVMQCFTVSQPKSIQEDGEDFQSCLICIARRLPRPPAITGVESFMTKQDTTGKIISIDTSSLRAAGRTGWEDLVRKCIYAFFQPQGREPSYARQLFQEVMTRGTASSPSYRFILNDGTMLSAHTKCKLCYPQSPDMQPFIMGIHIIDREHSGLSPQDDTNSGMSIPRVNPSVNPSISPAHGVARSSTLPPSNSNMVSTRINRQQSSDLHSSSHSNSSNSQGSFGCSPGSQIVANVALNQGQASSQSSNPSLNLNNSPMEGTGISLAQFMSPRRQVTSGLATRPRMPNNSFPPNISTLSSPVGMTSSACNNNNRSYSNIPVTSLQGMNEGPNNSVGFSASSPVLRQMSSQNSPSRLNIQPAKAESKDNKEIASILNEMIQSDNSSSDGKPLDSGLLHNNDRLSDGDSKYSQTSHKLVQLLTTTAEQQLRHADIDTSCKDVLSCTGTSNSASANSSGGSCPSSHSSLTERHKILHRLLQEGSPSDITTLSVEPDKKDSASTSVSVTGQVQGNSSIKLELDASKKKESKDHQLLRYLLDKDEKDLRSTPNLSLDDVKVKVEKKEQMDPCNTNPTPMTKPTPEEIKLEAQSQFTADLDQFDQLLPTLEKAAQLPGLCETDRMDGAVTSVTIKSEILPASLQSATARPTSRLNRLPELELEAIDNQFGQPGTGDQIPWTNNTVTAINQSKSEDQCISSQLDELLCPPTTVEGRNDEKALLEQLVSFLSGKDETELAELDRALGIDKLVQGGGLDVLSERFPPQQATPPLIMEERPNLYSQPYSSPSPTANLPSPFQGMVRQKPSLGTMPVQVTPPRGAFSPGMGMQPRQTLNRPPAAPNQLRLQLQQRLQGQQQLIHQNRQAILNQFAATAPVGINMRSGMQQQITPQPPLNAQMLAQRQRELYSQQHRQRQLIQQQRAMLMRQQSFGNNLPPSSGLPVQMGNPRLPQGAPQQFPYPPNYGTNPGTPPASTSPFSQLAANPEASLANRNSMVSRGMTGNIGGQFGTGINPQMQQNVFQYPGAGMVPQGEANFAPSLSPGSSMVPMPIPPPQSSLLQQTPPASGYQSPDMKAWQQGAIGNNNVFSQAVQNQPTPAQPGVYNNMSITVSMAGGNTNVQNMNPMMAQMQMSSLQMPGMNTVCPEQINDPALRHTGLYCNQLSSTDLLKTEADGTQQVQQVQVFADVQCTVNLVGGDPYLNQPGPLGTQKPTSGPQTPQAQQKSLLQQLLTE

Compound	inhibition [1] [%]	inhibition [2]
COc1ccc(Cl)cc1NC(=O)CSc1nc(=O)n(CCN(C)C)c2c1CCCC2	-13.4	-0.03%
N#Cc1ccc(Oc2ccc(C(F)(F)F)cc2NC(=O)c2ccc(F)cc2)cc1	6.71	1.11%
c1cc2c(cn1)cnc1cscc12	40.9	7.33%
Cc1ccc(S(=O)(=O)NCc2ccc3c(c2)OCO3)cc1C	-20.8	1.6%
COc1cc(C(=O)O)cc(NC(=O)c2ccco2)c1OC	-9.74	2.33%
O=C(COc1ccccc1-c1ccccc1)N/N=C/c1ccncc1	-7.29	13.6%
O=C(OCC(=O)N1CCN(S(=O)(=O)c2ccc(Cl)cc2)CC1)c1cccc(OC(F)F)c1	-50.5	-5.85%
O=C(CSc1ccccc1)Nc1nnc(-c2ccco2)o1	1.78	-4.61%
CCNc1nc2c(c(=O)n(C)c(=O)n2C)n1Cc1ccc(Cl)cc1	-0.87	23.4%
CCOC(=O)N1CCN(C(=O)c2cc(-c3ccncc3)nc3ccccc23)CC1	-21.2	3.82%
O=C1c2cccc(NCCCNCCO)c2C(=O)c2cccc(NCCCNCCO)c21	7.28	16.3%
COc1ccc(OC)c(S(=O)(=O)NCC(c2ccc3c(c2)OCO3)N2CCOCC2)c1 (stereo unspecified)	-16.7	-6.55%
COc1ccccc1C1NC(=O)NC(C)=C1C(=O)OC1CCCC(C)C1 (stereo unspecified)	6.58	-1.62%
O=C(c1ccccc1)c1sc(Nc2ccc3c(c2)OCO3)nc1-c1ccccc1	13.9	18.1%
COc1ccccc1C(c1nnnn1Cc1ccco1)N1CCN(c2cccc(C)c2C)CC1 (stereo unspecified)	10.7	5.76%
CCCC(C)NC(=O)C1c2ccccc2Oc2ccccc21 (stereo unspecified)	-0.82	-7.9%
Cc1nnc(N2CCN(Cc3ccccc3)CC2)[nH]c1=O	-4.97	-7.63%

Compound	inhibition [1] [%]	inhibition [2]
CCOC(=O)Cc1csc(SCC(=O)c2c(N)n(CC(C)C)c(=O)n(C)c2=O)n1	-7.3	26.3% (active)
O=c1cc(N2CCN(c3ccccc3Cl)CC2)[nH]c(=O)n1Cc1ccc(F)cc1	-4.06	16.8%
CC1Sc2ccc(C(=O)Nc3ccc(S(=O)(=O)N(C)C)cc3)cc2NC1=O (stereo unspecified)	9.77	6.36%
Fc1cc2[nH]cnc2cc1Cl	-2.02	-5.47%
COc1ccc(-c2nnc(NC(=O)CSc3ccccc3)s2)cc1OC	1.2	-8.89%
O=C(Cc1cccs1)N(CC1CCCO1)C1(C(=O)NC2CCCC2)CCCCC1 (stereo unspecified)	3.51	17.6%
CN=C(C)/C(C(=O)OC)=C(/O)c1c(F)cccc1F	-28.3	3.9%
CC(CNC(=O)c1cc(COc2ccc3ncccc3c2)on1)c1ccccc1 (stereo unspecified)	-0.59	3.38%
O=C(Nc1ccc(Oc2ccccc2)cc1)c1ccc2sc([C@H]3C[C@H](O)[C@@H](CO)O3)nc2c1	-13.8	19.3%
O=C(N[C@H]1c2ccccc2C[C@H]1O)[C@H]1O[C@@H](n2ccc(=O)[nH]c2=O)[C@H](O)[C@@H]1O	-26.1	-8.81%
COc1ccc(CNc2nc(C)cc(C)c2C#N)cc1	-9.61	-3.68%
COc1ccc(CNC(=O)c2ccc(N3CCC4(CC3)CC(c3ccc(Cl)cc3)=NO4)c([N+](=O)[O-])c2)cc1	6.27	28.2% (active)
Cc1ccccc1-n1nc(C)c2c1N=C1C(Cl)=CC(Cl)=CN1C2c1ccc(C(=O)O)cc1 (stereo unspecified)	-9.32	-14.1%
CSc1sc(C(=O)NC(=O)NCc2cccnc2)c(C)c1-c1ccon1	3.32	1.48%
O=C(c1ccccc1Sc1ccccc1[N+](=O)[O-])N1CCCCC1	10.1	14.3%
Cc1cccc(C)c1NC(=O)C1(C)CCC(=O)N1c1cc(C(C)(C)C)nn1C (stereo unspecified)	-13.6	-5.42%
